# Test results from PubChem BioAssay AID504843 (Broad Institute, 2011).
# Out of some 1,200 compounds screened, about 360 (30%) were called active. How the calls were made is not given here. A selection follows. Entries with a potency or affinity are not part of this list.
# Assay: antibacterial activity by ATP level – BacTiter-Glo luminescence, cherry-picked samples, counter-screen, dose response (AID 504843);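 further: growth measured after 8 h incubation at 30 °C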
# Conditions: bacterial growth; series mostly up to 15 µM
row,Compound,outcome
1,CC(C)c1cccc(C(C)C)c1OC(=O)[C@H]1OC(C(C)(C)C)=C[C@@H]1c1ccccc1,inactive
2,COC(=O)CN1C(=O)C(O)=C(C(C)=O)C1c1ccc([N+](=O)[O-])cc1 (centres undefined),inactive
3,Cc1c(N2C(=O)c3cccc4cccc(c34)C2=O)c(=O)n(-c2ccccc2)n1C,inactive
4,CCCc1c(O)nc(SC2CC(=O)N(c3ccc(OC)cc3)C2=O)[nH]c1=O (centres undefined),inactive
5,CC(C)CNC(=S)NC1CCCC1,inactive
6,COc1cc(SC)ccc1C(=O)Nc1cc(C)ccn1,inactive
7,COc1cc2cc(C(c3nnnn3Cc3ccc(F)cc3)N3CCCCCC3)c(=O)[nH]c2cc1OC (centres undefined),inactive
8,O=C(O)C1CCCCN1S(=O)(=O)c1ccc(Cl)s1 (centres undefined),inactive
9,O=S(=O)(NC1CCCC1)c1cc(F)ccc1F,inactive
10,Cc1cc(=O)oc2cc(OCC(=O)OCC(=O)N3CCc4ccccc43)ccc12,inactive
11,CCc1nc2nc(C)c(NS(=O)(=O)c3ccc(Cl)s3)c(=O)n2[nH]1,inactive
12,Cc1ccc(=O)n(-c2ccccc2)c1,inactive
13,COc1ccc(Cc2nnc(NS(=O)(=O)c3ccc(Cl)cc3)s2)cc1OC,inactive
14,COc1ccc(Cl)cc1S(=O)(=O)Nc1noc2ccccc12,inactive
15,CC(C)(CO)[C@@H](O)C(=O)NCCC(=O)O,inactive
16,COc1cc(C(=O)NCCOC(=O)c2cccc(N(C)C)c2)cc(OC)c1OC,inactive
17,N#Cc1c(N)nc2c(c1-c1ccncc1)CCCCC2,inactive
18,Cc1ccccc1-n1c(SCC(=O)N2CCOCC2)nc(O)c(Cc2ccccc2)c1=O,inactive
19,CN(Cc1ccccc1)C(=O)N1CCOCC1,inactive
20,Cc1cc(C)n2nc(SC(C)C(=O)N3CC(C)OC(C)C3)nc2n1 (centres undefined),inactive
21,COc1ccc(OC)c(NC(=O)c2cccnc2)c1,inactive
22,CN1CCN(c2ccc(S(=O)(=O)N3CCCCC3)cc2NC(=O)c2cccc([N+](=O)[O-])c2)CC1,inactive
23,O=C(O)c1ccc(N/N=C/c2ccc(-c3ccccc3)cc2)cc1,inactive

row,Compound,outcome
1,Cc1ccnc(NS(=O)(=O)c2ccc(NS(=O)(=O)c3ccccc3)cc2)n1,inactive
2,O=C(O)c1ccc(NS(=O)(=O)c2cc(C(=O)O)ccc2Br)cc1,inactive
3,Brc1ccc(NC2=Nc3ccccc3CC2)cc1,inactive
4,C[C@@H]1O[C@@H](Oc2c(-c3ccc(O)c(O)c3)oc3cc(O)cc(O)c3c2=O)[C@H](O)[C@H](O)[C@H]1O,inactive
5,C[C@H](NC(=O)c1nc[nH]c1C(=O)NCc1ccc(CNC(=O)OC(C)(C)C)cc1)c1ccccc1,inactive
6,CC(C)(C)OC(=O)[C@H](Cc1ccccc1)NC(=O)c1nc[nH]c1C(=O)NC1CCN(C(=O)OC(C)(C)C)CC1,inactive
7,O=C(CCc1ccccc1)N1CCN(Cc2ccc(F)cc2Cl)CC1,inactive
8,Cn1cc(CN2CCC(CO)(CCCc3ccccc3)CC2)c(-c2ccccc2)n1,inactive
9,CCCn1c(N)c(C(=O)CSc2nc(C)cs2)c(=O)n(C)c1=O,inactive
10,O=C(Nc1ccccc1OC(F)F)c1oc2ccccc2c1COc1ccccc1,inactive
11,O=C(O)CC(NCc1ccco1)C(=O)OCCc1ccccc1 (centres undefined),inactive
12,CC(/C=N/NC(=O)c1nnn(-c2nonc2N)c1C(C)C)=C\c1ccccc1,inactive
13,CCn1c(SCC(=O)Nc2ccc(OC)cc2)nc2c1c(=O)n(C)c(=O)n2C,inactive
14,CCOc1ccc(NC(C(=O)Nc2cccc(C(C)=O)c2)c2ccccc2)cc1 (centres undefined),inactive
15,CN1CCN(CCC(=O)Nc2ccc(OCc3ccccc3)cc2)CC1,inactive
16,CN(c1ccccc1C(=O)Nc1ccc(S(=O)(=O)N2CCOCC2)cc1)S(C)(=O)=O,inactive
17,CC(C)(C)NC(=O)NC(=O)CSc1ccc(S(=O)(=O)N2CCOCC2)cn1,inactive
18,Cc1nc(SCc2nc3ccccc3[nH]2)c2oc3ccccc3c2n1,inactive
19,COc1ccc([N+](=O)[O-])cc1/C=N/NC(=O)Cc1ccccc1,inactive
20,O=c1/c(=C/c2ccc(O)c([N+](=O)[O-])c2)sc2nc3ccccc3n12,inactive
21,CC(SCC(=O)Nc1ccc(F)cc1)c1nc2ccccc2c(=O)[nH]1 (centres undefined),inactive
22,Cc1nc2c(=O)n(-c3cccc(C(F)(F)F)c3)nc(C)c2s1,inactive
23,CCN1CCCC1CNCc1cccc(OC)c1OCc1ccc(F)cc1 (centres undefined),inactive

row,Compound,outcome
1,CCN1CCCC1CNC(=O)C(=O)NC(C)C (centres undefined),inactive
2,O=C(O)c1sccc1OCc1ccccc1,inactive
3,CCOc1ccc(Br)cc1CNCCN1CCOCC1,inactive
4,O=C(CCC1CCCCC1)NCCN1CCOCC1,inactive
5,COc1ccc(N=Cc2nc(-c3ccccc3)oc2OC(=O)c2ccccc2)cc1,inactive
6,CCNc1nc(OC)nc(Oc2ccc(=O)n(-c3ccccc3)n2)n1,inactive
7,Clc1ccc(-c2csc(-c3cccnc3)n2)s1,inactive
8,Nc1nc2ccc([N+](=O)[O-])c(N)c2s1,inactive
9,CCSC(=O)NC12CC3CC(CC(C3)C1)C2,inactive
10,O=C(CSc1nc2ccccc2c(=O)n1CCCN1CCOCC1)Nc1ccc2c(c1)OCO2,inactive
11,O=C(O)c1ccccc1-c1nc2ccccc2c(=O)n1O,inactive
12,CN(C(=O)COC(=O)CNC(=O)C12CC3CC(CC(C3)C1)C2)C1CCS(=O)(=O)C1 (centres undefined),inactive
13,N#CC1=C2SCC(O)(c3ccccc3)N2C(=O)CC1c1ccccc1F (centres undefined),inactive
14,COc1cc2c(cc1OC)C(c1cccc(F)c1)CC(=O)N2 (centres undefined),inactive
15,COc1ccc(C2CC(=O)Nc3n[nH]c(-c4ccccc4)c32)cc1OC (centres undefined),inactive
16,Cc1csc(N2CCCC2c2nc3cc(C(F)(F)F)ccc3n2CCOCCO)n1 (centres undefined),inactive
17,CN1C2CCC1CC(NS(=O)(=O)c1cc(Cl)c(Cl)cc1Cl)C2 (centres undefined),inactive
18,CN(C)c1ccc(C(=O)n2nnc3ccccc32)cc1,inactive
19,CC(C)(C)c1ccc(C(=O)O)c(C(=O)c2ccc(C(=O)O)cc2)c1,inactive
20,Nc1nnc(-c2cn(-c3ccccc3)nc2-c2ccc(Cl)cc2)o1,inactive
21,COc1ccc(CNC(=O)Cn2nnc(-c3ccc(NC(=O)C4CCCCC4)cc3)n2)cc1,inactive
22,Cc1cccc(CNC(=O)C2CCCN(c3nn4c(=O)cc(C)nc4s3)C2)c1 (centres undefined),inactive
23,CCc1ccc(NS(=O)(=O)c2ccc3[nH]cc(C(=O)N4CCCCC4)c(=O)c3c2)cc1,inactive
